In the supplement of paper PMC9948646:

These compounds were tested on gramicidin D channels in DC22:1PC lipid vesicles (bilayer-modifying potency) (assay: initial Tl+ fluorescence quench rate relative to no-drug control (NormRate, gramicidin monomer-dimer shift) (ratio (fold of control)); higher = stronger bilayer-modifying effect (equilibrium shifted toward conducting dimers), active = 1.5 or more). Conditions: 10 µM; lipid concentration 50 µM; temperature: 25 °C.
Description: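 Stopped-flow fluorescence quench assay: ANTS-loaded DC22:1PC large unilamellar vesicles doped with gramicidin D (1:2000), 50 µM lipid, equilibrated 10 min with 10 µM drug (0.1% DMSO), mixed with Tl+ quench buffer at 25°C. Initial quench rate (Tl+ influx) was fitted with a modified stretched exponential and normalised to the no-drug control rate (NormRate); duplicates from two independent LUV preparations (triplicates for 7 drugs).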
In the case of `Cc1nn(Cc2ccccc2)c(Cl)c1C(=O)NC1CCCCCC1`, the “initial Tl+ fluorescence quench rate” value is reported as 1.1 (inactive). With `CC1(C)OB(O)c2ccc(C3=NO[C@@](c4cc(Cl)c(F)c(Cl)c4)(C(F)(F)F)C3)cc21` the “initial Tl+ fluorescence quench rate” value was 4.11 (active). With `O=C1O[C@@H](COc2ccon2)CN1c1cc(F)c(C2=CCN(Cc3ccccc3)CC2)c(F)c1` the “initial Tl+ fluorescence quench rate” value was 1.31 (inactive). With `CO/N=C(\C(=O)OC)c1ccccc1CO/N=C(\C)c1cccc(C(F)(F)F)c1` the “initial Tl+ fluorescence quench rate” value was 1.36 (inactive). For `Cc1nn(C)c(C)c1NS(=O)(=O)c1c(Cl)cc(-c2ccnc(N3CCNCC3)c2)cc1Cl`, the “initial Tl+ fluorescence quench rate” value was 1.38 (inactive). In the case of `Nc1c2c(nc3sc4c(c13)CCCC4)CCCC2`, the “initial Tl+ fluorescence quench rate” value is reported as 1.07 (inactive). In the case of `CO[C@@H]1CN(c2ccc(C#C[C@@]3(O)CN4CCC3CC4)c(Cc3ccccc3)n2)C[C@H]1O`, the “initial Tl+ fluorescence quench rate” value is reported as 1.06 (inactive). With `CC(C)(C)[C@@H](O)[C@H](Oc1ccc(-c2ccccc2)cc1)n1cncn1` the “initial Tl+ fluorescence quench rate” value was 2.39 (active). With `C[C@@H]1CO[C@](Cn2cncn2)(c2ccc(Oc3ccc(Cl)cc3)cc2Cl)O1` the “initial Tl+ fluorescence quench rate” value was 2.49 (active). For `O=C1O[C@@H](CO)CN1c1cc(F)c(C2=CCN(Cc3ccccc3)CC2)c(F)c1`, the “initial Tl+ fluorescence quench rate” value was 1.13 (inactive). `Cc1cccc(C(=O)Nc2ccnc(N(C)C3CCN(CC(C)C)CC3)c2)c1` was tested, and the “initial Tl+ fluorescence quench rate” value was 1.12 (inactive). `CO/C=C(/C(=O)OC)c1ccccc1Oc1cc(Oc2ccccc2C#N)ncn1` was tested, and the “initial Tl+ fluorescence quench rate” value was 1.05 (inactive). `CCc1nn(C)c(C(=O)NCc2ccc(Oc3ccc(C)cc3)cc2)c1Cl` was tested, and the “initial Tl+ fluorescence quench rate” value was 2.89 (active). With `Cc1cc(C2=NO[C@@](c3cc(Cl)c(F)c(Cl)c3)(C(F)(F)F)C2)ccc1C(=O)NCc1ccc2c(c1)C(C)(C)OB2O` the “initial Tl+ fluorescence quench rate” value was 4.21 (active).
